Screening results: PubChem BioAssay, several laboratories
Cav32 inh: inhibitors of human Cav3.2 T-type calcium channel; Cav3.2-expressing cells, Fluo-4 calcium fluorescence FDSS; stronger effect = lower value; B-score at 10 µM; 100,000 tested, 4% active; AID 449739;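 active = single-dose well whose peak fluorescence ratio is a statistical outlier from its plate by either plate-standardised score or position-corrected B-score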
M1 ag: agonists of M1 muscarinic receptor; CHO-M1 cells, Fluo-4 calcium fluorescence, agonist mode; stronger effect = higher value; B-score at 10 µM; 64,000 tested, 3% active; AID 626;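 active = fluorescence rise, raw or as B-score row- and column-corrected plate score, outside the 99.7% band of its plate's samples, either direction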
M1 antagonist: antagonists of rat M1 muscarinic receptor | P08482 | CHO-M1 cells, Fluo-4 calcium, ACh EC80 antagonist mode; stronger effect = lower value | B-score at 10 µM | 64,000 tested, 3.4% active;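 active = calcium fluorescence response, raw or row-and-column corrected B-score, differing from the plate sample mean either way at a set confidence level, mostly lower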
PLAP act: activates human placental alkaline phosphatase; P05187; purified PLAP enzyme, luminescent substrate read-out; stronger effect = higher value; activation fold at 20 µM; 96,000 tested, 1.2% active; AID 696; in the data active = activation fold above about 2
* = called active by the depositor; / = not tested or not shown. Rows were chosen to be rich in hits. Some 7.6% of all compounds tested hit in one or more screens of this group.

SMILES	Cav32 inh	M1 ag	M1 antagonist	PLAP act
COCCNC(=O)CNS(=O)(=O)c1ccc2nc(C)sc2c1	-0.0013	-0.32	-1.2	1
CC(=O)N(CC(C)(C)CC=C(C)C)c1ccccc1	-1.5	-0.2	-0.41	1.2
N#Cc1nc(COc2cccc(Cl)c2)oc1N1CCCC1	-3	-0.028	0.024	1
Cc1ccc(S(=O)(=O)N2CCCC2C(=O)NC2=NCCS2)cc1 (stereo not drawn)	0.023	0.43	0.16	1
CCc1nnc(NC(=O)C2CCCN2C(=O)NC2CCCCC2)s1 (stereo not drawn)	-0.24	-0.81	-2.1	1.1
Cc1ccc(NC(=O)CSc2nnc(Cc3cccn3C)n2-c2ccc(F)cc2)c(C)c1	-10*	0.67	-0.48	1.3
CCOc1cc(C2NC(=O)NC(C)=C2C(=O)NCc2ccccc2)c(Cl)cc1O (stereo not drawn)	0.57	/	/	0.9
Cc1cc(/N=C/C=C2\N(C)c3ccccc3C2(C)C)n(CCC#N)n1	0.071	0.0058	-1.8	1.2
CCN(C(=O)CSc1nc2cc(C(=O)OC)ccc2c(=O)n1Cc1ccco1)c1cccc(C)c1	-4.3*	-0.53	-1.6	1.1
c1cncc(-c2nc3ccccc3[nH]2)c1	0.047	/	/	0.9
Brc1ccccc1OCCOCCOc1cccc2cccnc12	-4.7*	/	/	/
O=C(CN1C(=O)CCC1=O)Nc1nc(-c2nc3ccccc3s2)cs1	-0.22	1.1	0.96	/
c1ccc2[nH]c(NC3=NCCC3)nc2c1	-0.11	-0.043	-0.16	2.1*
N#CC1(c2ccccc2)CCCN1C(=O)c1ccc(Br)cc1 (stereo not drawn)	-0.39	/	/	0.9
O=[N+]([O-])c1cc(-c2cnc3ccccc3n2)ccc1Oc1ccc(F)cc1	0.32	/	/	1
Cc1ccc(C)c(NC(=S)c2ccccn2)c1	0.1	/	/	1.2
COc1ccc(-c2c3c(nc4sc5c(Cl)nc(C)nc5c24)CCC3)cc1	3.7*	/	/	0.9
CCOc1ccc(Cn2c(C)nc([N+](=O)[O-])c2SCC(O)CCl)cc1[N+](=O)[O-] (stereo not drawn)	0.52	/	/	1
CCc1cccc(NC(=O)CN(c2ccc(OC)cc2)S(=O)(=O)c2c(C)n[nH]c2C)c1	-4.2*	2.7	0.15	2.4*
CCOC(=O)c1nnn(-c2nc(N3CCCC3)nc(N3CCCC3)n2)c1-c1ccccc1	/	-0.21	-0.027	1.1
O=C(CSc1nnc(-c2ccc(Cl)cc2Cl)n1C1CCCCC1)N1CCCC1	1	/	/	2*
COc1ccc(NS(=O)(=O)c2ccc3c(c2)n(C)c(=O)n3C)cc1	-3.8*	/	/	1
COc1ccc(N2CCN(C(=O)CC(NC(N)=O)c3cccc(Oc4ccccc4)c3)CC2)cc1 (stereo not drawn)	-5.5*	-0.71	-0.9	1.7
Cc1ccc(NN2C(=O)C=C(c3ccc(Cl)cc3)C2=O)cc1	0.64	/	/	0.7
CC(C)CC(C(=O)NCC1CCCO1)N(C(=O)Cn1nnc(-c2ccc(F)cc2)n1)c1ccccc1F (stereo not drawn)	-3.4*	/	/	1.3
SMILES	Cav32 inh	M1 ag	M1 antagonist	PLAP act
CCn1c(=O)cc(OCC(=O)Nc2ccc(Cl)cn2)c2ccccc21	/	-0.36	-0.18	/
CC(=O)Nc1ccc(Oc2cc(C#N)c(C#N)cc2N2CCCCCC2)cc1	-3.8*	-0.92	0.12	/
O=C(CSc1nc2ccccc2c(=O)[nH]1)N1CCN(S(=O)(=O)c2ccccc2)CC1	-0.59	/	/	1.1
O=C(NCc1ccco1)c1ccc2c(c1)C(=O)N(Cc1ccccc1)C2=O	-4.7*	0.15	0.89	1
COc1ccc(-c2cc3ccccc3n2CC(O)Cn2nc(C)cc2C)cc1 (stereo not drawn)	-6.4*	-0.1	0.98	1.7
Cc1nc2c(C(=O)NCCc3ccccc3)c[nH]n2c(=O)c1Cl	-0.84	1.5	-0.53	1.3
CCCCCCNC(=O)CC(c1ccccc1)c1cc(Br)ccc1O (stereo not drawn)	-5.9*	/	/	/
CN(C(=S)NC1=CCS(=O)(=O)C1)C1CCCCC1	1	/	/	1.2
O=C(Cn1nc(C(F)(F)F)c2c1CCCC2)Nc1ccc2c(c1)OCO2	-4.9*	-0.015	0.36	1
COc1ccccc1CNC(=O)CN(C)CC(=O)Nc1cccc(F)c1	2.4	0.59	0.95	1.6
O=C(NCC1CCCO1)c1ccc(CS(=O)(=O)Cc2ccc(F)cc2)o1 (stereo not drawn)	0.44	0.11	-0.22	0.9
O=C(CN(Cc1ccco1)C(=O)CNS(=O)(=O)c1ccccc1)NCc1ccc(F)cc1	-0.96	0.67	-0.24	1.3
O=C(O)c1cnc(-c2ccccc2)nc1Sc1ccccc1	-3.2	/	/	1
CCC(OC(=O)CC1Sc2ccccc2NC1=O)C(=O)NCC1CCCO1 (stereo not drawn)	-0.016	-0.21	-0.44	2*
O=C(CN(c1ccc(Cl)cc1)S(=O)(=O)c1ccccc1)N1CCN(c2ccccc2)CC1	-8.1*	/	/	1.8
CN(C)c1nc(SCCOC(=O)Nc2ccccc2)nc(N(C)C)n1	-4.7*	-0.19	-0.83	1.6
COc1ccc(NC(=S)N2C3CCC2CC(NC(=O)NC24CC5CC(CC(C5)C2)C4)C3)c(OC)c1 (stereo not drawn)	-0.41	/	/	2.5*
O=C(Oc1ccc(F)cc1C(=O)/C=C/c1cccs1)c1cccc([N+](=O)[O-])c1	-1.7	/	/	0.9
COc1ccccc1OCCn1cc(C(=O)c2ccco2)c2ccccc21	-3.5	4.6*	-0.46	1
Cc1ccc(-c2noc(CN(C(=O)C34CC5CC(CC(C5)C3)C4)C(C)C)n2)cc1	1.1	0.012	-0.02	1.1
Cc1n[nH]c(C)c1CCCOc1ccccc1	-0.59	/	/	1.8
O=C(CSc1nc2ccccc2c(=O)n1Cc1ccco1)c1ccccc1	-2.2	-0.3	0.33	0.9
O=C(Nc1cccc(F)c1)c1ccc(S(=O)(=O)NCC2CCCO2)cc1 (stereo not drawn)	-5.3*	-0.0028	-0.55	1
CCC1CCCCN1C(=O)CSc1nc2ccsc2c(=O)n1Cc1ccccc1 (stereo not drawn)	-4.9*	/	/	1.4
CCN(CC)S(=O)(=O)c1ccc(S(=O)(=O)N(CC(=O)Nc2ccccc2)CC2CCCO2)cc1 (stereo not drawn)	-1.2	/	/	/
SMILES	Cav32 inh	M1 ag	M1 antagonist	PLAP act
O=C(NC1CC1)c1nc2c(nnn2Cc2ccccc2Cl)c(=O)[nH]1	-1.1	/	/	/
O=C1Nc2ncccc2OC1CCO (stereo not drawn)	0.43	/	/	0.9
CCOc1ccc(-n2c(SCc3ccc(C#N)cc3)nnc2-c2cccnc2)cc1	-6.8*	0.16	0.6	1.1
Cc1ccc2nc(Nc3ncc4c(n3)CCCC4=O)nc(C)c2c1	/	0.35	-2.7*	1
O=c1c([N+](=O)[O-])cc(C(F)(F)F)cn1Cc1c(Cl)cccc1Cl	/	/	/	0.8
COc1ccc(OCC(O)Cn2c(=N)n(Cc3ccccc3)c3ccccc32)cc1 (stereo not drawn)	/	0.022	0.49	8
O=C(c1ccc2c(c1)N(Cc1ccccc1)CCS2)N1CCCCC1	-8.3*	/	/	1.1
CCn1c(SCC(=O)Nc2ccc(N(C)C)cc2)nnc1-c1cccc(C)c1	0.15	0.57	-0.63	1.6
Cc1ccc(C)c(Cn2cnc3c(cnn3C(C)(C)C)c2=O)c1	-4.8*	/	/	1
CCC(C)(C)NC(=O)CN(CC1CCCO1)C(=O)CCC(=O)Nc1nccs1 (stereo not drawn)	-0.4	0.41	0.53	1.1
CCC1(C)Cc2c(sc3c2c2ncnn2c2nnc(SCC(=O)NCc4ccco4)n32)CO1 (stereo not drawn)	3.7*	-0.53	-1.2	1
